This is a sample that favours compounds with a hit; in the whole collection about 2.4% have one here.
GLS inhibitor: qHTS for Inhibitors of Glutaminase (GLS) | Glutaminase kidney isoform, mitochondrial (Homo sapiens), O94925 | GLS enzymatic activity, qHTS titration | Potency, µM (titrated, usually from 45.5 µM), hits mostly inhibitors | hit rate 0.21% among 410,000 | AID 624170, 2012
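Assay buffer: 45 mM KH2PO4 pH 8.2, 0.02% Tween-20. hKGA acts on L-glutamine (1 mM solution added); product glutamate is reported by an oxidase/peroxidase Amplex Red coupling, with fluorescence taken at baseline and 30 min.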
Pol kappa inh: qHTS for Inhibitors of Polymerase Kappa | purified Pol kappa, fluorescent DNA synthesis assay, 10 min | DNA polymerase kappa (Homo sapiens), Q9UBT6 | AID 588579, 2011 | Potency, µM (titrated, usually from 107 µM), hits mostly inhibitors | hit rate 0.53% among 400,000
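Kinetic fluorescence readout at 0 and 10 min followed reaction start with substrate at 50 nM final. Beforehand, enzyme (10 nM Pol kappa) stood 15 min with compound at room temperature; buffer-only wells were negative controls.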
Pol beta inh: qHTS Assay for Inhibitors of DNA Polymerase Beta; P06746; Pol beta primer extension/strand displacement, fluorescence kinetic; Potency, µM (series often up to 114 µM), actives largely listed as inhibitors; hit rate 1.3% among 340,000
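Homogeneous kinetic assay of primer extension and strand displacement by 10 nM Pol beta, preincubated 15 min at room temperature with compound before 50 nM substrate (final) was added. Read at 0 and 10 min; four-parameter Hill fit.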
Pol eta inh: qHTS for Inhibitors of Polymerase Eta; recombinant Pol eta, fluorescent DNA replication assay; Potency, µM (top dose mostly 114 µM), usual class: inhibitors; hit rate 1.2% among 390,000; AID 588591, 2011
Target sequence (Q9Y253 whole entry, looked up): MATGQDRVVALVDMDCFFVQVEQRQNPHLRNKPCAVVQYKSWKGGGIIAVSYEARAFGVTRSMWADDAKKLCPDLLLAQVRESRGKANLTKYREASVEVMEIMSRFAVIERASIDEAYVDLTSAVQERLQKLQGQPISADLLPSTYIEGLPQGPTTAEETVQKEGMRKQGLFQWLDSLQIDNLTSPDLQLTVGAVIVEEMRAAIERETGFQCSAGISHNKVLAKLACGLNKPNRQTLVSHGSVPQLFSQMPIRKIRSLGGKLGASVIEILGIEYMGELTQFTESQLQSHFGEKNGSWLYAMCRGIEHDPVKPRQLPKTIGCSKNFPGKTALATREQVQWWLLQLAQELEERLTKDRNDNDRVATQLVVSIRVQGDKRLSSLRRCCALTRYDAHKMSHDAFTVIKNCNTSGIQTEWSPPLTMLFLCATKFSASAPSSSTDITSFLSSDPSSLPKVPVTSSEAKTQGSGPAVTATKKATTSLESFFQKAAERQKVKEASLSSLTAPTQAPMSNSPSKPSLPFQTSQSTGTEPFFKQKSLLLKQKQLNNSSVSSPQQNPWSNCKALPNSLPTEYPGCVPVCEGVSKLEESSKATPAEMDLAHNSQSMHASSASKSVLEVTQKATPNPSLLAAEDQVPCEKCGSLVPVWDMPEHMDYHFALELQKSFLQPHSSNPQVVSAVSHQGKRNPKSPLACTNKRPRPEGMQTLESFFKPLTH
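Fluorescent replication assay: 50 nM final substrate added after a 15 min room-temperature compound preincubation with 10 nM enzyme. Signal taken at 0 min and again at 10 min.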
KAT2A inh: qHTS Assay for Inhibitors of GCN5L2; Histone acetyltransferase KAT2A (Homo sapiens), Q92830; GCN5L2 HAT assay, ThioGlo1 CoA-SH fluorescence; Potency, µM (series often up to 58.9 µM), usual class: inhibitors; hit rate 0.21% among 390,000; AID 504327, 2011
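Enzyme at 20nM final was mixed with library compounds for 15 min at room temperature. Peptide H3(1-25) at 75uM, acetyl-CoA at 70uM and ThioGlo1 at 50uM were then added. Plates were read immediately and after 20 min (Ex340nm/Em540nm).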
POLI inh: qHTS for Inhibitors of Polymerase Iota. AID 588590, 2011. Potency, µM (doses to about 115 µM), usual class: inhibitors. hit rate 1% among 390,000. DNA polymerase iota (Homo sapiens), Q9UNA4. Pol iota fluorescent replication assay, 10 min
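Pol iota at 10 nM preincubated 15 min with compounds at room temperature; reaction started with fluorescent substrate, 50 nM final. Fluorescence read kinetically at 0 and 10 min; buffer-only wells as negative control.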
Of the large screens only hits and unclear results are named; the others gave an inactive call. Calls come from the whole dose curve; as a rule, active = well fitted inhibition curve with a large enough effect; inconclusive = small, poorly fitted or top-dose-only effect, or another doubt; inactive = no such curve, though single readings can be large or run the other way.

Cc1cc(=O)[nH]c(N/N=C/c2ccc(O)c(O)c2)n1	GLS inhibitor 12.6µM, POLI inh inconclusive
COc1ccc(Cn2c(C(=O)O)c(CNC3CCCCCC3)c3ccc(OC)cc32)cc1	none
O=c1/c(=C\c2cc([N+](=O)[O-])cc([N+](=O)[O-])c2O)sc2nc3ccccc3n12	GLS inhibitor inconclusive, Pol kappa inh inconclusive, Pol beta inh 18µM, Pol eta inh inconclusive, KAT2A inh inconclusive, POLI inh inconclusive
CC1CCCN(S(=O)(=O)c2ccc3c(c2)C(C)(C)C(=O)N3C)C1 (stereo not given)	KAT2A inh 28.2µM
O=c1c2cc3c(cc2n(Cc2ccc(Cl)cc2)c(=O)n1Cc1nc(-c2ccccc2)no1)OCO3	Pol kappa inh inconclusive, POLI inh 89.1µM
CCOc1ccc(NC(=O)c2ccc3c(=O)n4nc(Nc5ccccc5C)sc4nc3c2)cc1	none
COc1cc(OC)cc(C(=O)Nc2nc(-c3nnn(-c4ccc(F)c(Cl)c4)c3C)ns2)c1	Pol beta inh 3.2µM, POLI inh inconclusive
COc1ccc(Br)cc1/C=N/N1C(=O)CSC1=S	GLS inhibitor 20µM, POLI inh inconclusive
O=[N+]([O-])c1ccc(/C=C/c2ccnc3ccccc23)cc1	none (no result: GLS inhibitor, Pol beta inh, Pol eta inh, KAT2A inh)
COc1cc2c(c(OC)c1OC)-c1c(cc3c(c1OC)OCO3)CC(C)C(C)(O)C2OC(=O)c1ccccc1 (stereo not given)	KAT2A inh inconclusive (no result: GLS inhibitor, Pol beta inh, Pol eta inh, POLI inh)
Cc1ccc(NC(=O)C(C)OC(=O)c2nc(Cl)ccc2Cl)cc1S(=O)(=O)N1CCOCC1 (stereo not given)	Pol eta inh inconclusive, POLI inh inconclusive (no result: Pol beta inh, KAT2A inh)
COc1cc2c(NC3CCN(C)CC3)nc(N3CCCCC3)nc2cc1OCCOCCN1CCCC1	POLI inh inconclusive (no result: GLS inhibitor, Pol beta inh, Pol eta inh, KAT2A inh)
Cc1ccc(C)c(NC(=O)CN(CCc2ccccc2)S(=O)(=O)c2ccccc2)c1	POLI inh 79.4µM
O=C(O)CCN1C(=O)/C(=C\c2ccc(OCc3ccccc3)c(OCc3ccccc3)c2)SC1=S	GLS inhibitor inconclusive, Pol eta inh inconclusive, KAT2A inh inconclusive
CCCN1CNc2c(c(=O)[nH]c(=S)n2CCCc2ccccc2)C1	none (no result: GLS inhibitor, Pol beta inh, Pol eta inh, KAT2A inh)
O=C(N/N=C/c1cccnc1)c1cc2ccccc2o1	POLI inh inconclusive
CCc1ccccc1Nc1nc2ccccc2c2nncn12	none
C=C(C)C1CCC2(C(=O)O)CCC3(C)C(CCC4C5(C)C(C=O)C(O)C(C)(C)C5CCC43C)C12 (stereo not given)	Pol eta inh 79.4µM
CCC(C)C(=O)OCC1(c2ccc(C)cc2OC(=O)C(C)C)CO1 (stereo not given)	Pol beta inh 40µM, POLI inh inconclusive
Cc1ccc(S(=O)(=O)NCCCCCC(=O)NC(C)(C)CO)cc1	none
Cc1ccc(C2C(C#N)=C(N)N(c3cccnc3)C3=C2C(=O)CCC3)s1 (stereo not given)	Pol beta inh inconclusive, Pol eta inh 56µM, POLI inh inconclusive
COc1ccc(N(C)C(=O)Nc2ccc3nsnc3c2)cc1	Pol beta inh inconclusive
CC(C)C(=O)N1CCN(CCN2C(=O)c3cccc4cccc(c34)C2=O)CC1	Pol beta inh 89µM
CCOc1ccccc1/C=C\c1nc(O)c([N+](=O)[O-])c(=O)[nH]1	Pol eta inh inconclusive
CN(C)c1ccc(N=Nc2ccc(S(=O)(=O)O)cc2)cc1	none (no result: GLS inhibitor, Pol beta inh, Pol eta inh, KAT2A inh)
